Measured values published in the supplement of paper PMC10849652.
About 8,800 targets were measured; listed, in parts, are those with a hit and a random draw of the rest. About 0.5% of all pairs of compound and target were hits. Unmarked numbers belong to inactive results.

Columns and labels:
Test in all cases: log2 fold change, soluble protein after heating vs DMSO (PISA); higher = thermal stabilisation; K562 lysate, 10 uM; active = over 0.2 and 3.5 SD of the protein, either way, in both replicates (recomputed)
[1] = compound: C1=CC=C(C=C1)[C@H](COC2=CC3=C(C=C2)NC(=O)N3)NC(=O)C4=CC=CN(C4=O)CC5=CC(=C(C=C5)F)F
How it was run: (§1)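 A 30 min treatment with 10 μM compound was applied to crude K562 extract at 1 mg/mL protein in PBS pH 7.4 with 1 mM MgCl2. Heating for 3 min spanned 48°C-58°C, after which aliquots were pooled, adjusted to 0.5% NP-40 at 4°C and spun at 21,000xg for 90 min. TMTpro 16plex LC-MS/MS of the supernatant, with channel sums equalised, gave values recorded as log-two fold change in thermal stability against solvent controls, from duplicates.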

[2] = compound: CC1=C(SC2=C1C(=N[C@H](C3=NN=C(N32)C)CC(=O)N)C4=CC=C(C=C4)Cl)C
How it was run: as §1

[3] = compound: CC1=C2C(=CC=C1)N=C(N(C2=O)C3=CC=CC=C3C)CN4C=NC5=C(N=CN=C54)N
How it was run: as §1

[4] = compound: Cc1sc2c(c1C)C(c1ccc(Cl)cc1)=N[C@@H](CC(=O)OC(C)(C)C)c1nnc(C)n1-2
How it was run: as §1

[5] = compound: c1ccc([C@@H]2C[C@H]2NC2CCNCC2)cc1
How it was run: as §1

Chain of UniProt Q5VU43 (Q5VU43 whole entry, looked up): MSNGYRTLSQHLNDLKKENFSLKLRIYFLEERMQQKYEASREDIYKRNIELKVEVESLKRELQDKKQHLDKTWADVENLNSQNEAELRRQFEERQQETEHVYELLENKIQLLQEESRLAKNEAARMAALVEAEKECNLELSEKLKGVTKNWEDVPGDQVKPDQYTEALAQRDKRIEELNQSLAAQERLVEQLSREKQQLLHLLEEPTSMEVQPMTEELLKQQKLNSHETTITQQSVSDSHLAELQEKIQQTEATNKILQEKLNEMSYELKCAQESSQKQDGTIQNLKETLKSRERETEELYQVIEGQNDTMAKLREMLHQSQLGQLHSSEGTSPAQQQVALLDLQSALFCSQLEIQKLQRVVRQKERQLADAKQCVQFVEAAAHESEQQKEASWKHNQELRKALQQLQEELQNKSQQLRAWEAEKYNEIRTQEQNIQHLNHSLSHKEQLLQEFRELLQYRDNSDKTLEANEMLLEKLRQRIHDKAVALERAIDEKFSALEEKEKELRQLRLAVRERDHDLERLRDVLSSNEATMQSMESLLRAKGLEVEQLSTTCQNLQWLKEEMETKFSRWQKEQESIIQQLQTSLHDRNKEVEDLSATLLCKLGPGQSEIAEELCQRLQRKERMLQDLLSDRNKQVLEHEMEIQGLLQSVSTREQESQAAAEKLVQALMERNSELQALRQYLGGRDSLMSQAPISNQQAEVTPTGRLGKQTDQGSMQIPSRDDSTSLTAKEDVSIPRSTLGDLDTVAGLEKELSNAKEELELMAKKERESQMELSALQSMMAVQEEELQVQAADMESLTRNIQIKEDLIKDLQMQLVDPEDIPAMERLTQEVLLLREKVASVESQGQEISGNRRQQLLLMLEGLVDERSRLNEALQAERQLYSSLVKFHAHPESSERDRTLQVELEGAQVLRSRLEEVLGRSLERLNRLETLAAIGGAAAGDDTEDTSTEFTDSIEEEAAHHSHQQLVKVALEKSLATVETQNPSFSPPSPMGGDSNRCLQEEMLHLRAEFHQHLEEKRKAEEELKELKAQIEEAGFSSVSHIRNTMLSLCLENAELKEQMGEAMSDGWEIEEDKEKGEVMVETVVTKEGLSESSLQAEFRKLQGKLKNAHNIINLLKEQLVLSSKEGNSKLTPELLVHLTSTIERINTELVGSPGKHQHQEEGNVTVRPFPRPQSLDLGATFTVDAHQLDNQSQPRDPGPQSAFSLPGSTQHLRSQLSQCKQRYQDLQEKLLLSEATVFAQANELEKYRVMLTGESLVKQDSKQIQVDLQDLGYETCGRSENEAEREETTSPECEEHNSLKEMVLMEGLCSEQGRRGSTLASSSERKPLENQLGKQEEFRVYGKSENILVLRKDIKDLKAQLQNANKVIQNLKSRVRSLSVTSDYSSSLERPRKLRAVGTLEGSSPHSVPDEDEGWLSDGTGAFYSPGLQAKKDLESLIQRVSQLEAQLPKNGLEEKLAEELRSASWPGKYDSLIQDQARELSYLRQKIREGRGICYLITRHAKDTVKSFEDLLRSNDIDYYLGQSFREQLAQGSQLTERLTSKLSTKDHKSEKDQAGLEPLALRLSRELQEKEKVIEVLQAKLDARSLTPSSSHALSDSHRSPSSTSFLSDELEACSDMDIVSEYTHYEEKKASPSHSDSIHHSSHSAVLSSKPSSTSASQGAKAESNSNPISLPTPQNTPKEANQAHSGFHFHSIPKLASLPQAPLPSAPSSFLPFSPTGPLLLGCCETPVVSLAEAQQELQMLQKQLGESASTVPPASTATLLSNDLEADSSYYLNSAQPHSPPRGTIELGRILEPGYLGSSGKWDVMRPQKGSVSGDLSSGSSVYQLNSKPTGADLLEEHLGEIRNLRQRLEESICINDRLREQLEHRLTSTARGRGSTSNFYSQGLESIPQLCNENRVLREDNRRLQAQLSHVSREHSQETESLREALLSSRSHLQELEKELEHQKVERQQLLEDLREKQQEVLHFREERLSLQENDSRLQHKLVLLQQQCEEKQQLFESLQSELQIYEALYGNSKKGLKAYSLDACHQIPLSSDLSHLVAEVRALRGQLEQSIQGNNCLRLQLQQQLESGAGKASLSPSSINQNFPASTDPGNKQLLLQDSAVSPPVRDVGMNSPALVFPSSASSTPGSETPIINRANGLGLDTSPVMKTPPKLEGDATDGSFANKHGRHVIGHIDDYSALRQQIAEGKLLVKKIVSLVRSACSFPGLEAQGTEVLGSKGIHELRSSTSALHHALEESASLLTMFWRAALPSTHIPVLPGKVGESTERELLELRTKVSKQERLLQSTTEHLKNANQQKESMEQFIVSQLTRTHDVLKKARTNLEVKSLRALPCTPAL
Chain of UniProt P13667 (P13667 whole entry, looked up): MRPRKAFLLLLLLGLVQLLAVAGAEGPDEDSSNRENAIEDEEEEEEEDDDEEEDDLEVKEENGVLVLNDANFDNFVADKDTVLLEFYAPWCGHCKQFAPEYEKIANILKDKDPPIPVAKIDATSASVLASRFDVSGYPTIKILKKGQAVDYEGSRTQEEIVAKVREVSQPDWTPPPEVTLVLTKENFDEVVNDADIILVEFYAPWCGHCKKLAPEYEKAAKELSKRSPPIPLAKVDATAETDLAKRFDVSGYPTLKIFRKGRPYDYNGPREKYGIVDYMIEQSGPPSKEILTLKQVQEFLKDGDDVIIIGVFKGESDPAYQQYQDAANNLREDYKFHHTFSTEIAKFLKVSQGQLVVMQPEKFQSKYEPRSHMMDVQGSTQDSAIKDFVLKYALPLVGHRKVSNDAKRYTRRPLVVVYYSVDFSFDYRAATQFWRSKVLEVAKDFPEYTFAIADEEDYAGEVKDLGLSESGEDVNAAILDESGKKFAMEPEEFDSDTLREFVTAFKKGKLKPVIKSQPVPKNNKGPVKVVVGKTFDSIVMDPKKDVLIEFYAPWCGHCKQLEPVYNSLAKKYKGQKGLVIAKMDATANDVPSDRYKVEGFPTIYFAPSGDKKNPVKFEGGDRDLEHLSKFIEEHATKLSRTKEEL
Chain of UniProt Q9H4Z3 (Q9H4Z3 whole entry, looked up): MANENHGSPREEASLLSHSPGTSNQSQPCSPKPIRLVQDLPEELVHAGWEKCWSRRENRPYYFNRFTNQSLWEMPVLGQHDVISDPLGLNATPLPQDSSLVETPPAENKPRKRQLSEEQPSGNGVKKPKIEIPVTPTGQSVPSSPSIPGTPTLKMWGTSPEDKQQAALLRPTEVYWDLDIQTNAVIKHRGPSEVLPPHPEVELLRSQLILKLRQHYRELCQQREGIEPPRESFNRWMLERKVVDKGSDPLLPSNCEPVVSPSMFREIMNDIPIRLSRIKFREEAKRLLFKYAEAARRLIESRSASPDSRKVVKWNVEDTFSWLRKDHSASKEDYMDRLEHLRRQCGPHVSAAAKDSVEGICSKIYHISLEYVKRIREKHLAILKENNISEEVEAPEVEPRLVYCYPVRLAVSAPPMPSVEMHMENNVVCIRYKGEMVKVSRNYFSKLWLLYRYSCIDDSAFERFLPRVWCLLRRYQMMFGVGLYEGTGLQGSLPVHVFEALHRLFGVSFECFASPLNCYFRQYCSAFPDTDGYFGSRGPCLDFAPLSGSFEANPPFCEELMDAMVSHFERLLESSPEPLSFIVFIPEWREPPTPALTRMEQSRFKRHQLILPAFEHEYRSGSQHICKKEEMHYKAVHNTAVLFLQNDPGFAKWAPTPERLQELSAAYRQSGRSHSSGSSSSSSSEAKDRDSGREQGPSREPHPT
Chain of UniProt Q9NXJ5 (Q9NXJ5 whole entry, looked up): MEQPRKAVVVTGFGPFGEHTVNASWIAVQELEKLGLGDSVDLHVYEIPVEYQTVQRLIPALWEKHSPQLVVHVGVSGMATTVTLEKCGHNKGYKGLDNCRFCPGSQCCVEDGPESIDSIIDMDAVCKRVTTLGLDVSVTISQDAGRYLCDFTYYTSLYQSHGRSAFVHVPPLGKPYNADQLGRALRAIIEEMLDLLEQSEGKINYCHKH
Chain of UniProt Q9Y606 (Q9Y606 whole entry, looked up): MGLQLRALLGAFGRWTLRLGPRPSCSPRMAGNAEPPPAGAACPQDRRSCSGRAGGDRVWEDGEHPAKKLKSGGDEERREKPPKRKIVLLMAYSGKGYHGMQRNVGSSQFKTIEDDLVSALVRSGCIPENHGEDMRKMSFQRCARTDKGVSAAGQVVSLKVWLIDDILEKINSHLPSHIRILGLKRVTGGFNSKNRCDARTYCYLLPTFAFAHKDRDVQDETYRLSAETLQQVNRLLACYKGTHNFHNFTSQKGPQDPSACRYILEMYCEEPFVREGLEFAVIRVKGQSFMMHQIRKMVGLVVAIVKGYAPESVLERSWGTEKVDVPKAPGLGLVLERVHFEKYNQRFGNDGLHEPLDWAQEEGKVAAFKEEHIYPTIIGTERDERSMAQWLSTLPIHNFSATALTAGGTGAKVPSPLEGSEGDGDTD
Chain of UniProt Q15004 (Q15004 whole entry, looked up): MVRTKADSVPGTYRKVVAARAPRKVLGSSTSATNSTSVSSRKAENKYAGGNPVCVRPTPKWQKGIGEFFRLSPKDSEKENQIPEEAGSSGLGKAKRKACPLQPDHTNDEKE
Chain of UniProt P50336 (P50336 whole entry, looked up): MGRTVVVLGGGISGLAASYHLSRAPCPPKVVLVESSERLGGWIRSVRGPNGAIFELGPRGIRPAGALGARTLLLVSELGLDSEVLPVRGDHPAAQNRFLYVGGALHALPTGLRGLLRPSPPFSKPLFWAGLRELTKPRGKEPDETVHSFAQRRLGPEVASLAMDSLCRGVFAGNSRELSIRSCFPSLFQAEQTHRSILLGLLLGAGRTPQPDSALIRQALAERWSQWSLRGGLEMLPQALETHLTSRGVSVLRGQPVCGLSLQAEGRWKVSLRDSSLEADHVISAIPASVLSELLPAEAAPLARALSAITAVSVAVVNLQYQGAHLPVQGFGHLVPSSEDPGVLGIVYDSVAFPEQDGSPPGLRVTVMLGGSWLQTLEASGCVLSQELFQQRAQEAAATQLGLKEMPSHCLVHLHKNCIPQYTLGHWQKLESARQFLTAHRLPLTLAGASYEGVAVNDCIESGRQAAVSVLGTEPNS

| Target | log2 fold change [1] | log2 fold change [2] | log2 fold change [3] | log2 fold change [4] | log2 fold change [5] |
| --- | --- | --- | --- | --- | --- |
| PCLAF (UniProt Q15004) | 0.053 | 0.016 | -0.037 | -0.059 | -0.039 |
| PCIF1 (UniProt Q9H4Z3) | -0.015 | -0.013 | 0.026 | 0.066 | -0.111 |
| PDIA4 (UniProt P13667) | -0.004 | -0.006 | -0.009 | 0.002 | 0.037 |
| POC5 (UniProt Q8NA72) | 0.016 | -0.052 | 0.161 | 0.17 | -0.097 |
| POLR2M (UniProt P0CAP2) | 0.026 | -0.005 | 0.025 | 0.024 | 0.005 |
| PGLS (UniProt O95336) | -0.063 | -0.06 | 0.094 | -0.04 | 0.095 |
| PRKCB isoform 2 (UniProt P05771) | -0.007 | -0.022 | 0.086 | 0.07 | -0.005 |
| PUS1 (UniProt Q9Y606) | 0 | 0.014 | 0.013 | -0.024 | 0.029 |
| PICALM (UniProt H0YEH1) | 0.018 | -0.027 | -0.138 | 0.075 | -0.303 |
| PPOX (UniProt P50336) | 0.579 (active) | 0.012 | -0.009 | -0.02 | -0.023 |
| PRKACB isoform 2 (UniProt P22694) | -0.042 | -0.004 | -0.018 | -0.009 | 0.019 |
| PIP4K2C (UniProt Q8TBX8) | -0.12 | -0.062 | -0.113 | -0.023 | -0.011 |
| PIP4K2B (UniProt P78356) | -0.063 | -0.078 | -0.014 | 0.036 | -0.108 |
| PDE4DIP isoform 4 (UniProt Q5VU43) | -0.102 | 0.154 | 0.018 | -0.016 | -0.015 |
| PITRM1 isoform 2 (UniProt Q5JRX3) | 0.158 | -0.193 | 0.005 | 0.04 | 0.01 |
| PHKA1 (UniProt P46020) | 0.033 | 0.02 | 0 | -0.008 | 0.001 |
| PPT2 isoform 3 (UniProt Q9UMR5) | 0.01 | -0.03 | -0.046 | -0.048 | -0.08 |
| PGPEP1 (UniProt Q9NXJ5) | 0.027 | -0.071 | -0.013 | -0.025 | 0.012 |
